# Data: PMC7862700, “An all-to-all approach to the identification of sequence-specific readers for epigenetic DNA modifications on cytosine”
# Experiments:
# Assay in all cases: DAPPL (digital affinity profiling via proximity ligation, sequencing); 10 mM Tris-HCl pH 7.5, 50 mM NaCl, 1 mM DTT, 4% glycerol, room temperature, 30 min; GST-TFs on glutathione beads, 16-mer random dsDNA library, 0.1% formaldehyde crosslink after washing; high values mean tight binding
# [1] = target: T1, FEV (Homo sapiens, UniProt Q99581 1-238); conditions: protein: recombinant; tags: N-terminal GST; dsDNA, one strand shown
# T1 sequence: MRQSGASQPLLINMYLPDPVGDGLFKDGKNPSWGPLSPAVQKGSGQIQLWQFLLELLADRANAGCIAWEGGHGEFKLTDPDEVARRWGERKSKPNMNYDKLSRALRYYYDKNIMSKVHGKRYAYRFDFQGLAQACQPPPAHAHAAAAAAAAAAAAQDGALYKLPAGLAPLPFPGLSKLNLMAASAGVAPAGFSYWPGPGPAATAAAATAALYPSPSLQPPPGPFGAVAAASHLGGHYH
# Outline: (§1)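 In yeast, human transcription factors were expressed with a GST fusion, then pulled down on glutathione beads and given DNA barcodes. Pooled with a tag-only sample, they were exposed to 200 nmole of a 16-mer random double-stranded DNA library (Tris/NaCl/DTT/glycerol buffer, room temperature, 30 min), washed, crosslinked with 0.1% formaldehyde, proximity-ligated using BsaI/T4 ligase for 1 h at 37 °C, PCR-amplified and read on an Illumina NextSeq500. Each hexamer's frequency of reads for a factor, divided by the matching frequency for the tag-only sample, gives the binding signal.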
# [2] = target: ETV5 (Homo sapiens, UniProt P41161 1-510); conditions: protein: recombinant; tags: N-terminal GST; dsDNA, one strand shown
# Chain of ETV5 (P41161 whole entry): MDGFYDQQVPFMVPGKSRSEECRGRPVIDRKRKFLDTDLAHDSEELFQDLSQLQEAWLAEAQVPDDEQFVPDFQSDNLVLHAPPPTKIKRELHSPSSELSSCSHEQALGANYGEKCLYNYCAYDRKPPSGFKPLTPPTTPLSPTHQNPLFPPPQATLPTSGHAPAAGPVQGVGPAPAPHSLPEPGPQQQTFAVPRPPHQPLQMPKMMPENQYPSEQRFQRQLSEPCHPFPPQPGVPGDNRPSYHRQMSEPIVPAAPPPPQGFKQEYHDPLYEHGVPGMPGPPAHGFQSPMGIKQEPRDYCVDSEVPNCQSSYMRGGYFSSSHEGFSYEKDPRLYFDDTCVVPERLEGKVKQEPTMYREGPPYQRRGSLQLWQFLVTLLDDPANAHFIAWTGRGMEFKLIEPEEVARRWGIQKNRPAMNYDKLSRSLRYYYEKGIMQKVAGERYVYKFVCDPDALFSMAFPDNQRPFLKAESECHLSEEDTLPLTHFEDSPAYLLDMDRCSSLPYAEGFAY
# Outline: as §1
# [3] = target: HSF1 (Homo sapiens, UniProt Q00613 1-529); conditions: protein: recombinant; tags: N-terminal GST; chain copies: 3; dsDNA, one strand shown
# Chain of HSF1 (Q00613 whole entry): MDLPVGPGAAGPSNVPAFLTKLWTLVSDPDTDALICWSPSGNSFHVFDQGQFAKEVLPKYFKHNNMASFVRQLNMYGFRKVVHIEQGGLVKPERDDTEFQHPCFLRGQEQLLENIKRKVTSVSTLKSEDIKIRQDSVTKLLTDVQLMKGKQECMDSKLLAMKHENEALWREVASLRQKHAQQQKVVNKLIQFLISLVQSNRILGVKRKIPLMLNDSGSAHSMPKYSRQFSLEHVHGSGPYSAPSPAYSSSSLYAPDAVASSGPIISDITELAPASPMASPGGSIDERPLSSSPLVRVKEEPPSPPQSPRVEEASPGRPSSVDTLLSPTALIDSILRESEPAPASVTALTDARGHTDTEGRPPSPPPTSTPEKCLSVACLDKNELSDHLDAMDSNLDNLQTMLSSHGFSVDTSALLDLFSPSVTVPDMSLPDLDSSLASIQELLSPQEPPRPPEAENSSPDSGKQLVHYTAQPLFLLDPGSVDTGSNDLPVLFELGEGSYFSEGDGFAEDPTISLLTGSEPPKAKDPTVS
# Outline: as §1
# [4] = target: T2, SPIC (Homo sapiens, UniProt Q8N5J4 1-248); conditions: protein: recombinant; tags: N-terminal GST; dsDNA, one strand shown
# T2 sequence: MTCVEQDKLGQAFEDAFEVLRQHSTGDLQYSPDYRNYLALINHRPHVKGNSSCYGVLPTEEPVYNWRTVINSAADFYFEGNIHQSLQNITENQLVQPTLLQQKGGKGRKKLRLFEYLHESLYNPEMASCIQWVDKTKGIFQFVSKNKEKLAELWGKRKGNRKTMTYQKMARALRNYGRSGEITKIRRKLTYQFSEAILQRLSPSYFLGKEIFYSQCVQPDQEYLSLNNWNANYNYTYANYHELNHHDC
# Outline: as §1
# [5] = target: ELF4 (Homo sapiens, UniProt Q99607 1-663); conditions: protein: recombinant; tags: N-terminal GST; dsDNA, one strand shown
# Chain of ELF4 (Q99607 whole entry): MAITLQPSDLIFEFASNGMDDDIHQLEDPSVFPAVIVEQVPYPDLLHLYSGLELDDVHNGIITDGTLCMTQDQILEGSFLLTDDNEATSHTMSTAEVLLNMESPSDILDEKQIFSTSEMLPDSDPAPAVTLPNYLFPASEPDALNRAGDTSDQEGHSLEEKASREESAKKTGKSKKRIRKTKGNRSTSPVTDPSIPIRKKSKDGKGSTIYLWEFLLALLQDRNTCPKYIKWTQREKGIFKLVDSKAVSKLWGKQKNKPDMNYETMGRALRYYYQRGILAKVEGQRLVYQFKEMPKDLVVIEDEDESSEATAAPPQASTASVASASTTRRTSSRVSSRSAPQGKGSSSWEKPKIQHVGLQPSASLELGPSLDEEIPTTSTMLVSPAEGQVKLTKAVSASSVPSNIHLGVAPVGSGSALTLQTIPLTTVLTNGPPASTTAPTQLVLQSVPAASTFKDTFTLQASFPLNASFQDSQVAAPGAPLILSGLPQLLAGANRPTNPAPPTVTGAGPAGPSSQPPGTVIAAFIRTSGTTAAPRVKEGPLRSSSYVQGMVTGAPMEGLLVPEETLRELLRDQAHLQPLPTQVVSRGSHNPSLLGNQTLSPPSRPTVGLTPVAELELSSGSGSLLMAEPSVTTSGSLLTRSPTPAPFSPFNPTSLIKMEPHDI
# Outline: as §1
# [6] = target: T3, ELK4 (Homo sapiens, UniProt P28324-2 1-405); conditions: protein: recombinant; tags: N-terminal GST; dsDNA, one strand shown
# T3 sequence: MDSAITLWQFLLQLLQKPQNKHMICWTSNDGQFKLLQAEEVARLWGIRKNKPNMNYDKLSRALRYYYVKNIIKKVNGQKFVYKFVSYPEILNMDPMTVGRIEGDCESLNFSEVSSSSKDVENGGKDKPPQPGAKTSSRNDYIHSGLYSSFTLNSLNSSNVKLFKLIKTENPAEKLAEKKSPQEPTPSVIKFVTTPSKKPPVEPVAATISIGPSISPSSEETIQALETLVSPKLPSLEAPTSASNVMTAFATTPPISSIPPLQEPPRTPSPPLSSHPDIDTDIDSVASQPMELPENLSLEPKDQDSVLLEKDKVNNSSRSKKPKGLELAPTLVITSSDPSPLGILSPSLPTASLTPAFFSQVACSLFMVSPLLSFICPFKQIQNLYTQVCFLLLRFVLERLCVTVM
# Outline: as §1
# [7] = target: T4, ETV2 (Homo sapiens, UniProt O00321 1-342); conditions: protein: recombinant; tags: N-terminal GST; dsDNA, one strand shown
# T4 sequence: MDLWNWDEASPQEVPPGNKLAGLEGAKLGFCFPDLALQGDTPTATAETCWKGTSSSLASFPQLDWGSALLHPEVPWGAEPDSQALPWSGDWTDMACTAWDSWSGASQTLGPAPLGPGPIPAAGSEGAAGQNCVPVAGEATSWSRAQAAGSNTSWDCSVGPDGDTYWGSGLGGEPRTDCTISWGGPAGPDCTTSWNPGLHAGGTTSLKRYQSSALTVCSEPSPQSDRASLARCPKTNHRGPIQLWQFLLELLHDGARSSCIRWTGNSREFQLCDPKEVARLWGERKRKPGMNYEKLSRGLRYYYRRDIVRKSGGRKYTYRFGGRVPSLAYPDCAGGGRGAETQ
# Outline: as §1
# [8] = target: T5, ELF3 (Homo sapiens, UniProt P78545 1-371); conditions: protein: recombinant; tags: N-terminal GST; dsDNA, one strand shown
# T5 sequence: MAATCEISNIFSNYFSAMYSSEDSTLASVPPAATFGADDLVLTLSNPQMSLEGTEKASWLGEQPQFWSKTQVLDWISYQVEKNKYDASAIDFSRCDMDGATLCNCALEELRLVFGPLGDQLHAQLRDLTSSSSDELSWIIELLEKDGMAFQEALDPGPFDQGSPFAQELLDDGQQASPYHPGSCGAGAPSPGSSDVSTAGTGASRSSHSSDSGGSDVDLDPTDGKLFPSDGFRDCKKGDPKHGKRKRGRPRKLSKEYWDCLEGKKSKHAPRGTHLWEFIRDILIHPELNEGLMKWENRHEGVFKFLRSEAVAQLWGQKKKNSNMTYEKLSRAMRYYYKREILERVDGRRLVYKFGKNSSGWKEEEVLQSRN
# Outline: as §1
# [9] = target: CRX (Homo sapiens, UniProt O43186 1-299); conditions: protein: recombinant; tags: N-terminal GST; dsDNA, one strand shown
# Chain of CRX (O43186 whole entry): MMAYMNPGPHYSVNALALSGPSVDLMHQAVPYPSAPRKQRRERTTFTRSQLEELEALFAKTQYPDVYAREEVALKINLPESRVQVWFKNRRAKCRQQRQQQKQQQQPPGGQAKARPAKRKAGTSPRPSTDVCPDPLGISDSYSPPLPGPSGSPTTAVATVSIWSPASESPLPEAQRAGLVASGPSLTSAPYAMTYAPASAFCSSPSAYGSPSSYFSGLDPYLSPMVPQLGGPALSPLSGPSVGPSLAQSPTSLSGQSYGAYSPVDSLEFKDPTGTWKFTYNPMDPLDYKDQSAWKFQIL
# Outline: as §1
# [10] = target: ETV1 (Homo sapiens, UniProt P50549 1-477); conditions: protein: recombinant; tags: N-terminal GST; dsDNA, one strand shown
# Chain of ETV1 (P50549 whole entry): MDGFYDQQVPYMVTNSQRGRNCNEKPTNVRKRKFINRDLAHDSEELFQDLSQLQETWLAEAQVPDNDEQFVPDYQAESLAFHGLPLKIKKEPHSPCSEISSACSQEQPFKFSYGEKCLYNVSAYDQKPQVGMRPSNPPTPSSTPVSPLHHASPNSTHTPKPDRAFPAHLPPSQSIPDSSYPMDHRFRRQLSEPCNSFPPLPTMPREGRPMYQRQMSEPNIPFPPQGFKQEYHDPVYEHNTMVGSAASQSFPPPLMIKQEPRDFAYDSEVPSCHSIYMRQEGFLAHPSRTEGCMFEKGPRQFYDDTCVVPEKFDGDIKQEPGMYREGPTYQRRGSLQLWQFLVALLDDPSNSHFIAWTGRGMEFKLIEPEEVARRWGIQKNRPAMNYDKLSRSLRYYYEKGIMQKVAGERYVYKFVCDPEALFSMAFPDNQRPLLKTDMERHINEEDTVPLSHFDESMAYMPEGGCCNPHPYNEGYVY
# Outline: as §1
# [11] = target: T6, ERF (Homo sapiens, UniProt P50548 1-548); conditions: protein: recombinant; tags: N-terminal GST; dsDNA, one strand shown
# T6 sequence: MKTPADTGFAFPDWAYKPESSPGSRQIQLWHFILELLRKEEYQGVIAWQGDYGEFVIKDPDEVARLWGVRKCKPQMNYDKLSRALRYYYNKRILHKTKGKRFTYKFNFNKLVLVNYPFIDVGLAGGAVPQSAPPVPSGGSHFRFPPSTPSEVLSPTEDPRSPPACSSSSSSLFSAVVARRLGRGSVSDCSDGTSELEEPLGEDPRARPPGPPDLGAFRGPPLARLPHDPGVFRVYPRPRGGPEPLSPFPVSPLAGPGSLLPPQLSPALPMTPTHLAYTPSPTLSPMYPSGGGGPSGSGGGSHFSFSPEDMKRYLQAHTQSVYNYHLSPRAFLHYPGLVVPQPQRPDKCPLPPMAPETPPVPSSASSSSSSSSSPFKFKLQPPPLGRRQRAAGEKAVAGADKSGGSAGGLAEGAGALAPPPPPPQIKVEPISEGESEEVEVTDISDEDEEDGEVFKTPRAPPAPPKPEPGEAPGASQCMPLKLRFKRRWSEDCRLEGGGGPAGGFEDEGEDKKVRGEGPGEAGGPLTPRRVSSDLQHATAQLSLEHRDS
# Outline: as §1
# [12] = target: T7, ETV3L (Homo sapiens, UniProt Q6ZN32 1-361); conditions: protein: recombinant; tags: N-terminal GST; dsDNA, one strand shown
# T7 sequence: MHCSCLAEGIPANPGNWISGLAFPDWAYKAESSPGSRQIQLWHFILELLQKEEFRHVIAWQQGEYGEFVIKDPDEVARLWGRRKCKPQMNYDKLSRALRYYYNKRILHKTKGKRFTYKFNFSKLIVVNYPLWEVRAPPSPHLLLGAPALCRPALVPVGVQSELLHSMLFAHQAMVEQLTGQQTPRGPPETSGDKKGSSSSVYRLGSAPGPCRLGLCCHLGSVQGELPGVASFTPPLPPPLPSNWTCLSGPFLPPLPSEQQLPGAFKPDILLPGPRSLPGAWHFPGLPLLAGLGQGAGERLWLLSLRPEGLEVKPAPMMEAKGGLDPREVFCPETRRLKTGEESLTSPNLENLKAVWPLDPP
# Outline: as §1
# [13] = target: T8, ETS2 (Homo sapiens, UniProt P15036 1-469); conditions: protein: recombinant; tags: N-terminal GST; dsDNA, one strand shown
# T8 sequence: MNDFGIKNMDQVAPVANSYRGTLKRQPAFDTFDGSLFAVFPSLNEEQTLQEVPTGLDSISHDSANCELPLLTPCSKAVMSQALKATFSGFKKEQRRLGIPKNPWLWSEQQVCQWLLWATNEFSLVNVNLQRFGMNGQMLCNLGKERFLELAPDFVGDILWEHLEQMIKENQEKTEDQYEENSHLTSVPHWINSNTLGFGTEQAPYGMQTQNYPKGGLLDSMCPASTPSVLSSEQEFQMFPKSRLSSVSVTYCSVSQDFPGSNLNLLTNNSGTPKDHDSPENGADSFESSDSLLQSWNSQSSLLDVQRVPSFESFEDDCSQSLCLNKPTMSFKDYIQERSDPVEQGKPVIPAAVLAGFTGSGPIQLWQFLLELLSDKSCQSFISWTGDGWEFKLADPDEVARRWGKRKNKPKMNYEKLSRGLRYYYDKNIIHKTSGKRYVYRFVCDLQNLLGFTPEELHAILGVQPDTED
# Outline: as §1
# [14] = target: T9, SPDEF (Homo sapiens, UniProt O95238 1-335); conditions: protein: recombinant; tags: N-terminal GST; dsDNA, one strand shown
# T9 sequence: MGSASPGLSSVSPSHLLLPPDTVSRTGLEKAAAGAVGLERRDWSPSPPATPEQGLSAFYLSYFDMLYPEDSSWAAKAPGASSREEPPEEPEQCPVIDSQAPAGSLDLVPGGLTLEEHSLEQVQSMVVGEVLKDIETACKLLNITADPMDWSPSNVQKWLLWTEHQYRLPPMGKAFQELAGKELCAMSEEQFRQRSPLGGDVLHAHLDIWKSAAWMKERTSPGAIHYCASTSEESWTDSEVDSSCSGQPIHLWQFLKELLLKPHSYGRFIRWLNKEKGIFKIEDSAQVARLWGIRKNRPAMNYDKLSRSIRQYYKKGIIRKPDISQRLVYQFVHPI
# Outline: as §1
# [15] = target: T10, ETV7 (Homo sapiens, UniProt Q9Y603 1-341); conditions: protein: recombinant; tags: N-terminal GST; dsDNA, one strand shown
# T10 sequence: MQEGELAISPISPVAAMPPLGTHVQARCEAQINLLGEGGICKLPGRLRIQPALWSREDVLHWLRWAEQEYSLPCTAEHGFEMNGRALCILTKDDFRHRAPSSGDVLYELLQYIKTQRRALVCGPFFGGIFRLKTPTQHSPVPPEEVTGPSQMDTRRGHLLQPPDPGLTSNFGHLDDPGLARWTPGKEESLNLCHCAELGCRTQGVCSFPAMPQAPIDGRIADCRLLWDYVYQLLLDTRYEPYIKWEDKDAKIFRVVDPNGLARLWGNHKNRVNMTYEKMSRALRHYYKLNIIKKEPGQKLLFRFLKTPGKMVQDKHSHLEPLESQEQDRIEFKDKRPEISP
# Outline: as §1
# [16] = target: T11, ELF5 (Homo sapiens, UniProt Q9UKW6-2 1-255); conditions: protein: recombinant; tags: N-terminal GST; dsDNA, one strand shown
# T11 sequence: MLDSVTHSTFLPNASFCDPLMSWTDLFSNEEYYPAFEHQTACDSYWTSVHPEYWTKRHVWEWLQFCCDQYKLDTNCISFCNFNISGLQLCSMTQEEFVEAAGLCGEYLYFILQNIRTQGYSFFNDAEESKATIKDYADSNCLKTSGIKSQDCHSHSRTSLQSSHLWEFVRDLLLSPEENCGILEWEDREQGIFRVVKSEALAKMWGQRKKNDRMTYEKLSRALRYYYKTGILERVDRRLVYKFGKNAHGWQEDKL
# Outline: as §1
# [17] = target: T12, ETV3 (Homo sapiens, UniProt P41162-2 1-143); conditions: protein: recombinant; tags: N-terminal GST; dsDNA, one strand shown
# T12 sequence: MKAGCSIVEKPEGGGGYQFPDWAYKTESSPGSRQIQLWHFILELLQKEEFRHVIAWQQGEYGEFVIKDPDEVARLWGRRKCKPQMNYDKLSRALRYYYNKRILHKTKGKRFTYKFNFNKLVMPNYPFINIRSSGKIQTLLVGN
# Outline: as §1
# [18] = target: ETV6 (Homo sapiens, UniProt P41212 1-452); conditions: protein: recombinant; tags: N-terminal GST; dsDNA, one strand shown
# Chain of ETV6 (P41212 whole entry): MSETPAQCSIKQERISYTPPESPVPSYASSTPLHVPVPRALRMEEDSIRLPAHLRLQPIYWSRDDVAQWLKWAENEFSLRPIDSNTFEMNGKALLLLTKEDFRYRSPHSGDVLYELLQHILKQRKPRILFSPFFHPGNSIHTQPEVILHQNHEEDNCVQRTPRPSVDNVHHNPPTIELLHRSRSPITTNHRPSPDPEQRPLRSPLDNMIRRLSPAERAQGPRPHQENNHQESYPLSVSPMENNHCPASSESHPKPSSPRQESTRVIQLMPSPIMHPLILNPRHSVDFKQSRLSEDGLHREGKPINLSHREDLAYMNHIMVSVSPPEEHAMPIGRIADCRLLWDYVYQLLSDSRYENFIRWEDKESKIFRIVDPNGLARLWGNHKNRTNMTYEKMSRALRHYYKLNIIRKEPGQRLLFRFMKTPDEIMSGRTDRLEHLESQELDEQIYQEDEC
# Outline: as §1
sequence,measurement,setting,value
AAATGA,binding signal,[1],"1.26 fold enrichment (6-mer frequency, TF over GST control)"
same,binding signal,[2],"1.32 fold enrichment (6-mer frequency, TF over GST control)"
same,binding signal,[3],"1.12 fold enrichment (6-mer frequency, TF over GST control)"
same,binding signal,[4],"1.54 fold enrichment (6-mer frequency, TF over GST control)"
same,binding signal,[5],"1.29 fold enrichment (6-mer frequency, TF over GST control)"
same,binding signal,[6],"1.29 fold enrichment (6-mer frequency, TF over GST control)"
same,binding signal,[7],"1.36 fold enrichment (6-mer frequency, TF over GST control)"
same,binding signal,[8],"1.41 fold enrichment (6-mer frequency, TF over GST control)"
same,binding signal,[9],"1.16 fold enrichment (6-mer frequency, TF over GST control)"
same,binding signal,[10],"1.29 fold enrichment (6-mer frequency, TF over GST control)"
same,binding signal,[11],"1.42 fold enrichment (6-mer frequency, TF over GST control)"
same,binding signal,[12],"1.29 fold enrichment (6-mer frequency, TF over GST control)"
same,binding signal,[13],"1.29 fold enrichment (6-mer frequency, TF over GST control)"
same,binding signal,[14],"1.18 fold enrichment (6-mer frequency, TF over GST control)"
same,binding signal,[15],"1.42 fold enrichment (6-mer frequency, TF over GST control)"
same,binding signal,[16],"1.25 fold enrichment (6-mer frequency, TF over GST control)"
same,binding signal,[17],"1.43 fold enrichment (6-mer frequency, TF over GST control)"
same,binding signal,[18],"1.47 fold enrichment (6-mer frequency, TF over GST control)"
